An excerpt weighted towards active compounds, which were near 19% of everything screened.
SW480 rereplic – A quantitative high throughput screen for small molecules that induce DNA re-replication in SW480 colon adenocarcinoma cells | Potency, µM (top dose mostly 46.1 µM), for inactives: top-dose re-replication activation, actives largely listed as activators | 340,000 compounds, 1.8% hits | SW480 DNA re-replication, Hoechst DNA content imaging, 48 h; further: potency means the concentration at half of the fitted maximal effect; % of control where 0% means no effect; nearly all actives have a fitted effect of over 55% in size
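DNA re-replication was detected as more nuclei of elevated Hoechst intensity after 48 hr exposure to compound (23 nL pinned per well of 250 cells).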
DT40 TDP1 no CPT – qHTS for Inhibitors of human tyrosyl-DNA phosphodiesterase 1 (TDP1): qHTS in cells in absence of CPT | DT40 Tdp1-/- hTDP1 cells, no CPT, ATP luminescence, 48 h | Potency, µM (top dose mostly 46.2 µM), for inactives: at the top dose activity change, negative = growth inhibition, hits mostly inhibitors | 420,000 compounds, 15% hits; further: potency means the concentration at half of the fitted maximal effect; on the % scale 0 is the no-effect control and ±100 the full control effect; nearly all actives have a fitted effect of over 55% in size
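Chicken DT40 Tdp1-/- cells stably complemented with human TDP1 were seeded at 400 cells/well with DMSO in place of 20 nM camptothecin. After compound pinning, cells grew at least 48 hr at 37 °C; viability read by CellTiter-Glo luminescence.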
DT40 TDP1 CPT – qHTS for Inhibitors of human tyrosyl-DNA phosphodiesterase 1 (TDP1): qHTS in cells in presence of CPT | Potency, µM (top dose mostly 46.2 µM), inactives show at the highest dose activity change, negative = growth inhibition, most hits filed as inhibitors | chicken DT40 Tdp1-/-;hTDP1 cells + 20 nM CPT, ATP luminescence, 48 h | 420,000 compounds, 12% hits | AID 686979, 2013; further: potency means the concentration at half of the fitted maximal effect; on the % scale 0 is the no-effect control and ±100 the full control effect; nearly all actives have a fitted effect of over 55% in size
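Chicken DT40 Tdp1-/- cells stably complemented with human TDP1 were seeded at 400 cells/well in medium containing 20 nM camptothecin, exposed to pin-transferred compounds, and grown at 37 °C for at least 48 hr. Viability was read as ATP luminescence.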
MCF10A rereplic – A quantitative high throughput screen for small molecules that induce DNA re-replication in MCF 10a normal breast cells; MCF 10A DNA re-replication, Hoechst nuclear intensity, 48 h; Potency, µM (series often up to 46.1 µM), without a hit: top-dose activity, positive = re-replication, most hits filed as activators; 350,000 compounds, 2.9% hits; AID 624296, 2012; further: potency means the concentration at half of the fitted maximal effect; % of control where 0% means no effect; nearly all actives have a fitted effect of over 50% in size
Chronic BCR inh – qHTS Assay to Find Inhibitors of Chronic Active B-Cell Receptor Signaling. ABC-DLBCL IkBa-CBG/CBR reporter, luminescence ratio, 4 h. Potency, µM (series often up to 46.1 µM), for inactives: top-dose activity change, negative = inhibition, actives largely listed as inhibitors. 340,000 compounds, 0.05% hits; active means well fitted inhibition curve with a large enough effect in the signal ratio, with a control signal flat, not every such curve was filed as active; inconclusive means small, poorly fitted or top-dose-only effect, or effect the other way, or a change in a side signal; the % refers to the signal ratio;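 further: potency means the concentration at half of the fitted maximal effect; plate controls were basal doxycycline-induced cells for no effect and cells given 10 µM MG132 for full effect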
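TMD8 ABC-DLBCL cells carrying doxycycline-inducible green luciferase fused to IkappaBalpha plus unfused red luciferase were exposed to compounds (up to 46 uM) for 4 hrs at 37C. Activity came from the overlap-corrected green/red luminescence ratio.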
IL-1B inflam inh – qHTS for Inhibitors of Inflammasome Signaling: IL-1-beta AlphaLISA Primary Screen. THP-1 LPS/ATP IL-1B secretion, AlphaLISA, 16 h; stronger effect = lower value. activity change, % at 57.5 µM. 360,000 compounds, 4.7% hits; in the data active means activity change below about -50%; inconclusive means mostly about -30% to -49%; further: on the % scale 0 is the no-effect control and ±100 the full control effect
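THP-1 cells pretreated 1 hr with compounds (up to 57.5 uM final), then stimulated with LPS (250 ng/mL final) plus ATP (1.25 mM final); secreted IL-1B measured by AlphaLISA after 16 hr, decreased signal indicating inhibition.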
An asterisk follows results filed as active; ? = inconclusive; nt = no result given; ! = a repeat was not active. Unless noted, the call rests on the fitted dose curve; in most records, active means well fitted curve in the direction sought with a large enough effect; inconclusive means small, poorly fitted or top-dose-only effect, or another doubt; inactive means no such curve, though single readings can be large; an effect the other way counts as inactive or inconclusive.

SMILES | SW480 rereplic | DT40 TDP1 no CPT | DT40 TDP1 CPT | MCF10A rereplic | Chronic BCR inh | IL-1B inflam inh
CCOC(=O)C1(c2ccccc2)CCN(CCC(C#N)(c2ccccc2)c2ccccc2)CC1 | 2.8µM* | 6.5µM* | 13µM* | ? | nt | -29
COc1ccc(NC2Oc3cc4c(cc3C(c3cc(OC)c(OC)c(OC)c3)C2C)OCO4)cc1 (configuration not stated) | 1µM* | 4.1µM* | 4.6µM* | 0.58µM* | nt | -64*
C/C(=N\N1CCCCCC1)c1c(O)n(-c2ccc(C)cc2)c(=O)[nH]c1=O | 1% | -25% | 1% | 21% | 0% | -2
O=C(COc1ccc(Br)cc1)N1CCN(C2CCCC2)CC1 | -1% | 1% | -8% | -4% | 14% | -1
C=C(C)[C@H]1CN[C@H](C(=O)O)[C@H]1CC(=O)O | -1% | 21µM*! | ? | -14% | nt | 19
Cc1ccccc1C(=O)Oc1cccc(Nc2ncnc3ccccc23)c1 | 10% | 13µM* | 16µM* | 28% | nt | -9
Cc1ccc(Cl)cc1N1CCN(C(=O)c2cn(C)c(=O)c3c2c2ccccc2n3C)CC1 | ? | 18µM* | ? | ? | 2% | -68*
COc1ccc(C(=O)NC(=S)NNC(=O)c2ccccc2O)cc1 | 13% | 12µM* | 15µM* | 23µM* | ? | 63
Nc1ccccc1-[n+]1c(-c2ccccc2)cc(-c2ccccc2)cc1-c1ccccc1 | -16% | 5.8µM* | 6.5µM* | 17% | 1% | -96*
COc1ccc(CN2CCN(C(=O)COc3ccc4ccccc4c3)CC2)c(OC)c1 | ? | ? | ? | ? | -6% | ?
COc1cccc(-n2c(-c3ccoc3)nc3ccccc3c2=O)c1 | 8% | ? | ? | 10% | ? | 3
CC(=O)OC1CC[C@]2(C)C(CCC3C2CC[C@]2(C)C(C4=CC(=O)OC4)C(OC(C)=O)CC32O)C1 (some centres not stated) | nt | ? | -18% | nt | nt | nt
O[C@@H]1CCCN2CCc3c([nH]c4ccccc34)[C@H]12 | 1% | ? | 15µM* | 5% | nt | -5
NC(=O)CSP(=O)(c1ccccc1)c1ccccc1 | -3% | -23% | -23% | -20% | -2% | -15
CC[n+]1c(SC)ccc2cc(OC)ccc21 | -5% | 16µM* | ? | ? | -4% | 6
CCC1/C=C/C=CCC(C)C(O)[C@@](C)(O)C(=O)C(C)C(O)C(C)C(=O)C(C)C(O)C(C)C=CC(=O)O[C@H]2C(C)C(CC1)O[C@]1(CCC(C)C(CC(C)O)O1)C2C (some centres not stated) | nt | 0.0058µM* | 0.0073µM* | nt | nt | nt
Cc1ncoc1C(=O)NCC1=C(c2ccc3ccccc3c2)C[C@@H]2CC[C@H]1N2Cc1ccco1 | nt | ? | ? | nt | nt | -11
CCOc1cc(C2C(C#N)=C(N)Oc3c2c(=O)oc2ccccc32)ccc1OC(=O)c1cccs1 (configuration not stated) | 1% | -19% | -6% | 3% | ? | -4
CN(C)C(=O)O/N=C(\N)COc1ccc(C(C)(C)C)cc1 | 12µM* | ? | 21µM* | ? | ? | -23
O=Cc1cn(Cc2c(F)cccc2Cl)nc1-c1ccccc1 | -11% | ? | ? | 16% | nt | -12
CC(=O)OC1CCC2(C)C(CC(=O)C3C2CCC2(C)C(OC(C)=O)CCC32)C1 (configuration not stated) | -4% | ? | ? | 0% | nt | 1
COc1ccc(NC(=O)CCS(=O)(=O)c2ccc3c(c2)oc(=O)n3C)cc1OC | -6% | 9% | 10% | -10% | ? | 13
NC(N)=NN=C(/C=C/c1ccc([N+](=O)[O-])o1)/C=C/c1ccc([N+](=O)[O-])o1 | ? | 3µM* | 3µM* | ? | nt | nt
CCOC(=O)CC(NC(=O)C(Cc1ccc(N(CCCl)CCCl)cc1)NC(C)=O)C(=O)OCC (configuration not stated) | ? | 0.52µM* | 1.5µM* | ? | ? | -79*
CCOP(=O)(OCC)c1ccc2c(c1)C(=O)c1ccccc1CC2 | -6% | nt | nt | -2% | ? | nt
SMILES | SW480 rereplic | DT40 TDP1 no CPT | DT40 TDP1 CPT | MCF10A rereplic | Chronic BCR inh | IL-1B inflam inh
O=C(COc1ccc(Cl)cc1Cl)N1CCN(C/C=C/c2ccccc2)CC1 | 10% | ? | ? | ? | -12% | -14
Cc1cc(C)cc(C(=O)OC2CC3CCC(C2)N3C)c1 (configuration not stated) | -5% | nt | nt | ? | nt | nt
O=C(N/N=C/c1c(O)n(CCC2=CCCCC2)c(=O)[nH]c1=O)c1ccccc1 | ? | 21µM* | ? | 19% | ? | 41
CN(Cc1ccc(OC(F)F)cc1)Cc1nc2c(Br)cc(Br)cc2c(=O)[nH]1 | ? | 16µM* | ? | 15% | ? | 7
Nc1ccccc1 | nt | -19% | -17% | nt | nt | nt
O=S(=O)(O)C(=Cc1ccccc1)c1ccccc1 (tested in a mixture with another compound) | -6% | -6% | -4% | -1% | nt | 11
C[C@H]1CC[C@]2(NC1)O[C@H]1C[C@H]3[C@@H]4CC[C@H]5C[C@@H](O)CC[C@]5(C)[C@H]4CC[C@]3(C)[C@H]1[C@@H]2C | nt | ? | -3% | nt | nt | nt
COc1ccc(C(=O)Nc2ccc(-c3nc4ccccc4s3)cc2C)cc1Cl | nt | -29% | ? | nt | nt | nt
c1ccc(OCc2ccc(CCCN3CCOCC3)cc2)cc1 | 3% | 21µM* | ? | 24µM*! | 5% | 4
C=CC(C)C(C(=O)c1ccccc1)N(C)C (configuration not stated) | -3% | -22% | -11% | -1% | 4% | -10
CCOCCSc1nc2c(c(-c3cccs3)c1C#N)CC/C2=C/c1cccs1 | ? | ? | ? | ? | -3% | 15
COc1ccc(NC(=O)c2ccc(COCC(F)(F)C(F)F)cc2)cc1 | -4% | ? | -25% | 1% | -10% | -6
Cc1cccc(OP(N)(=O)Oc2cccc(C)c2C)c1C | 2% | ? | ? | -3% | 0% | 13
C#CCN1C(=O)C2(C(C#N)=C(N)OC(C)=C2C(=O)OCc2ccccc2)c2ccccc21 (configuration not stated) | -6% | 23µM* | ? | 20% | ? | 4
O=C(CSc1nc2ccccc2c(=O)n1-c1ccccc1)Nc1ccc2c(c1)CCC2 | nt | 21µM* | ? | nt | nt | 43

Screening data (PubChem)
